ATXN2 expr inh: Primary qHTS for Inhibitors of ATXN expression; HEK-293 ATXN2-luciferase reporter, luminescence, 24 h; Potency, µM (highest dose often 57 µM), without a hit: top-dose activity change, negative = inhibition, usual class: inhibitors; hit rate 0.72% among 360,000; AID 1745845, 2022; note: % is set by controls: 0 for no effect and ±100 for the full control effect; nearly all actives have a fitted effect of over 55% in size
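qHTS (up to 57 uM final) was run with 24 h compound exposure of reporter cells at 37 °C. Each well was multiplexed: SteadyGlo luminescence measured ATXN2-luciferase expression after a fluorogenic Gly-Phe-AFC viability readout (25 uM final).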
Nrf2 block: Nrf2 qHTS screen for inhibitors; A549 ARE-Fluc reporter, luciferase luminescence, 18-24 h; Potency, µM (titrated, usually from 46 µM), for inactives: at the top dose activity change, negative = inhibition, actives largely listed as inhibitors; hit rate 2.1% among 360,000; AID 504444, 2011; note: % is set by controls: 0 for no effect and ±100 for the full control effect; nearly all actives have a fitted effect of over 60% in size
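Nrf2 function is reported as luminescence of an ARE-controlled luciferase in A549 cells. Compounds were tested at several concentrations, and a CellTiter-Fluor read on the same wells flagged cytotoxicity.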
A549 tox: Nrf2 qHTS screen for inhibitors: counterscreen for cytotoxicity; hit rate 0.16% among 390,000; A549 ARE-Fluc cells, CellTiter-Fluor viability, 18-24 h; AID 504648, 2011; Potency, µM (highest dose often 46 µM), for inactives: top-dose activity change, negative = cytotoxicity, usual class: inhibitors; note: % is set by controls: 0 for no effect and ±100 for the full control effect
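Cytotoxicity counterscreen: CellTiter-Fluor fluorescence was measured in A549 ARE_Fluc cells after 18-24 h of compound exposure in a concentration series. The subsequent BugLite luminescent read reports ARE-luciferase activity.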
HepG2 tox: qHTS for Inhibitors of TGF-b: Cytotox Counterscreen. hit rate 0.76% among 410,000. AID 588856, 2011. Potency, µM (highest dose often 46.1 µM), inactives show at the highest dose activity change, negative = cytotoxicity, usual class: cytotoxic. HepG2 CAGA-GFP viability, ATP luminescence, 18 h
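HepG2 CAGA-GFP cells (1000/well, DMEM with 1% FBS) received compound, then TGF-beta at 500 pg/mL final, and were incubated 18 hours at 37 degrees C. Viability was read by CellTiter-Glo luminescence. Media-only wells were set as complete cell-killing and DMSO as no toxicity.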
TGFb inhibitor: qHTS for Inhibitors of TGF-b; HepG2 CAGA-GFP TGF-b/SMAD3 reporter, GFP fluorescence, 18 h; TGF-beta stimulated, 500 pg/mL final; Potency, µM (top dose mostly 46.1 µM), without a hit: at the highest dose activity, negative = inhibition, usual class: inhibitors; hit rate 1.2% among 410,000; AID 588855, 2011; note: % is set by controls: 0 for no effect and ±100 for the full control effect; nearly all actives have a fitted effect of over 65% in size
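HEPG2 CAGA-GFP, 1000 cells/well; 2 h settle, 37 C; cpd via pin tool; TGF-b 500 pg/mL final; 18 h, 37 C; GFP imaging ex488/em500-530; %Activity normalised to -TGF-b and +DMSO controls; CRC fit, curve class.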
S2 tox: Viability Counterscreen for Primary qHTS for Inhibitors of ATXN expression; Potency, µM (doses to about 56.7 µM), hits mostly cytotoxic; hit rate 0.49% among 400,000; S2 cells (HEK-293 line with an ATXN2-luciferase reporter) viability, CellTiter-Fluor protease fluorescence, 24 h; AID 651635, 2014; note: nearly all actives have a fitted effect of over 40% in size
* marks the source's active call; other numbers are inactive results; i = inactive; ? = inconclusive; . = not tested or not shown; ! = a repeat was not active; [ ] = another dose, or the depositor's remark. A selection: hits, their analogues and other compounds. The true share with any hit is near 3.8%. Calls come from the whole dose curve; as a rule, active = well fitted curve in the direction sought with a large enough effect; inconclusive = small, poorly fitted or top-dose-only effect, or another doubt; inactive = no such curve, though single readings can be large; an effect the other way counts as inactive or inconclusive. Potency is the fitted concentration of half-maximal effect.

SMILES	ATXN2 expr inh	Nrf2 block	A549 tox	HepG2 tox	TGFb inhibitor	S2 tox
CCNc1nc(-c2sc(NC(=O)C(C)(C)C)nc2C)c(-n2cc(-c3ccccc3)nn2)s1	14µM*	.	.	.	.	.
CN1CCN(C(=O)C2=C[C@H](c3ccccc3)C[C@H](OCc3ccc(CO)cc3)O2)CC1	4%	14%	1%	0%	11%	i
C=CC[C@@H](CC(=O)N(CCO)Cc1ccccc1)C(=O)NC[C@H](OC(=O)[C@@H](CC=C)Cc1ccc(F)cc1)c1ccccc1	?	?	?	-91%	?	20µM*
COc1cc(=O)n2c(c1C(=O)NC(C)c1ccco1)CCN(C(=O)c1ccnc(Cl)c1)CC2 (stereo not drawn)	.	.	.	.	.	i
NS(=O)(=O)c1cccc(NS(=O)(=O)c2ccc(/C=C/C(=O)O)cc2)c1	2%	10%	6%	13µM*	-1%	i
S=c1nc[nH]c2n[nH]nc12	.	.	.	-30%	5%	.
O=C(NCCCn1ccnc1)c1cc2nc(-c3ccc(Br)cc3)cc(C(F)(F)F)n2n1	?	21µM*	?	-42%	-12%	?
Cc1cc(C(=O)c2ccc(C(C)(C)C)cc2)c(NC(=O)CCl)s1	?	7%	3%	-102%	16µM*	?
CC(C)(C)S(=O)N1Cc2cc(=O)n(Cc3ccccc3)c(CCO)c2[C@@H]1CCO (stereo partly drawn)	13%	0%	-3%	-11%	?	i
O=C(CSc1cn(CCNC(=O)c2ccccc2F)c2ccccc12)Nc1ccccc1F	?	-27%	2%	-4%	-15%	?
CCCS(=O)(=O)c1c(S(=O)(=O)CCC)c2c(C)cccn2c1C(N)=O	-3%	-1%	-2%	-12%	-1%	i
CC1(C(=O)NS(=O)(=O)c2ccccc2C(F)(F)F)CCN1C(=O)CCC1CCCC1 (stereo not drawn)	3%	.	.	-2%	-4%	i
O=C1CC2(CCN(C(=O)c3ccc(F)cc3)CC2)Oc2ccccc21	-5%	3%	-7%	6%	-2%	i
N#Cc1c(NCc2ccccc2)ccnc1NCc1cccnc1	34%	6.5µM*	-14%	-20%	-13%	i
CC12CCC(=O)C=C1CCC1C2C(=O)CC2(C)C1CCC2(O)C(=O)CO (stereo not drawn)	-6%	6%	1%	5%	30%	i
CCCCCn1c(CCCNC(=O)c2ccccc2)nc2ccccc21	?	-9%[9.27 µM]	-1%	-31%	?	?
COc1ccc(OC)c(-c2cc(C3CCN(c4ncccc4[N+](=O)[O-])CC3)[nH]n2)c1	?	?	?	0%	?	?
C=CCNC(=O)C1CCC(CNc2nc(=S)[nH]c3ccccc23)CC1 (stereo not drawn)	.	?	-7%	1%	2%	i
Cc1cccc(NC(=O)C(=O)NNC(=O)c2ccc(C(C)(C)C)cc2)c1	14%	?	6.5µM*	-3%	-1%	i
CC(C)(C)OC(=O)N1CCN(c2ccc([N+](=O)[O-])cc2)CC1	-19%	-1%	1%	4%	-1%	i
COc1ccc(CN2CC[C@@H]3CN(C(C)=O)[C@H](c4ccccc4Br)C[C@@H]32)cc1	11%	.	.	8%	?	i
O=C(Nc1ccc(Cl)cc1)Nc1nnc(CSCc2ccccc2Cl)s1	0%	-7%	-4%	6%	?	i
CC(C)CN(C(=O)C(C)N1C(=O)c2ccccc2C1=O)c1c(N)n(Cc2ccccc2)c(=O)[nH]c1=O (stereo not drawn)	7%	1%	-14%	-2%	1%	i
S=C(NC1CCCCC1)N1CCOCCOCCN(C(=S)NC2CCCCC2)CCOCCOCC1	?	16µM*	?	-13%	?	?
COc1ccc(C2=NN(CC(=O)NCCc3ccccc3)C(=O)CC2)cc1	.	.	10%	5%	-11%	.
SMILES	ATXN2 expr inh	Nrf2 block	A549 tox	HepG2 tox	TGFb inhibitor	S2 tox
CSc1ccc(C2C(C#N)=C(N)Oc3cc4c(cc32)OCO4)cc1 (stereo not drawn)	-37%	?	0%[1.84 µM]	-39%	13µM*	i
N#Cc1nc(-c2cccc3ccccc23)oc1NCCN1CCCCC1	-14%	11%	0%	22µM*	0%	i
Cc1nn(CCCC(=O)Nc2cccc(F)c2)c(=O)c2c1sc1ccccc12	.	2.6µM*	-13%	2%	43%	.
CSc1ccc(CN(C)C(=O)CNC(=O)c2sc3ccccc3c2Cl)cc1	-3%	10µM*	?	8%	-3%	i
Cc1nc2c(C(=O)NCCc3ccc(Cl)cc3)c[nH]n2c(=O)c1Cc1ccc(Cl)cc1	.	1%	-5%	11µM*	?	.
COc1ccc(OCc2cc(C(=O)NC(C)Cn3cncn3)no2)c(Cl)c1 (stereo not drawn)	48%	18%	15%	-16%	-14%	i
CN(C)CC1CCC/C(=C/c2ccc(Cl)cc2)C1=O (stereo not drawn)	?	14%	-6%	-4%	?	12µM*
O=C1NC[C@@H](CCCCN2CCN(CCc3ccc(O)cc3)C(=O)C2=O)N(CCc2ccc(O)cc2)C1=O	-7%	.	.	.	.	i
Cc1ccc(C2(c3ccccc3)NC(=O)N(CC(=O)N(C)C3CCS(=O)(=O)C3)C2=O)cc1C (stereo not drawn)	.	-3%	5%	1%	0%	i
Clc1ccccc1/C=N/NC1=Nc2cccc3cccc1c23	-35%	?	?	-51%	26%	13µM*
Cc1ccc(C)c(Nc2nnc(-n3nc(C)cc3C)c3ccccc23)c1	3%	-8%	10%	-9%	-18%	i
C[C@]12c3[nH]c4ccccc4c3CCN1C(=O)C(CC(=O)NCc1cccc(C(F)(F)F)c1)C[C@@H]2C(=O)N1CCCCC1 (stereo partly drawn)	0%	-105%	?	-17%	11µM*	?
CCCc1cc(C(=O)Nc2ccc(C(=O)c3ccccc3)cc2)n(C)n1	-38%	21µM*	?	-39%	?	i
COC(=O)c1nccnc1N	9%	3%	-2%	1%	-9%	i
Cc1ccc(CNc2ncnc3c2cnn3C2CCCCO2)cc1 (stereo not drawn)	0%	?	1%	-7%	0%	i
COc1ccc(NC(=O)C2Cc3c(-c4ccc(Cl)cc4)ccnc3O2)cn1 (stereo not drawn)	?	.	.	1%	5%	3.5µM*

Source: PubChem BioAssay (National Center for Advancing Translational Sciences (NCATS))
